# Source: PubChem BioAssay
# In the library only some 0.87% were active in any assay of this set; here they are far more common.
# RECQ1 inh-1: blocks DNA unwinding by human RECQ1. 240,000 tested, 0.54% active. AID 2549. RECQ1 DNA unwinding, red fluorescence kinetic read. Potency, µM (top dose mostly 57.3 µM), for inactives: top-dose activity, negative = inhibition, usual class: inhibitors. P46063;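 further: plate controls were vehicle for no effect and no enzyme for full effect; nearly all actives have a fitted effect of over 30% in size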
# Target sequence (P46063 whole entry, looked up): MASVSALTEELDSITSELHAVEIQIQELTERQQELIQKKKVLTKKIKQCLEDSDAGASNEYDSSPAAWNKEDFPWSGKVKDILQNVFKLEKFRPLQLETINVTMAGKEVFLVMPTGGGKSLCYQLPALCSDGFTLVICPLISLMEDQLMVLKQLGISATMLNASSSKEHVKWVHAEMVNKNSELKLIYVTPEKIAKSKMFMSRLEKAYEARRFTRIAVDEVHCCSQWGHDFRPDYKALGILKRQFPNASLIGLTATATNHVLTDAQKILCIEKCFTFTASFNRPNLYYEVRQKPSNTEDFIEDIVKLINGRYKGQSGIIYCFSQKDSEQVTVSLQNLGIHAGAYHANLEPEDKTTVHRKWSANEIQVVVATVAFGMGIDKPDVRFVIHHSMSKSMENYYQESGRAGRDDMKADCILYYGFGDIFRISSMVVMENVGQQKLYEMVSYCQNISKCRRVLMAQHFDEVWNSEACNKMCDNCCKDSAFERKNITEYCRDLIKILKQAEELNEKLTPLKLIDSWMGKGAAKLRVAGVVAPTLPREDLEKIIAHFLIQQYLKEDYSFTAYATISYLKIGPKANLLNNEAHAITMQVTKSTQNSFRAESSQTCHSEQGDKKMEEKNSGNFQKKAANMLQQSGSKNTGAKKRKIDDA
#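 50 nM RECQ1T1 preincubated 15 min with compound in Tris pH 8.0 buffer with MgCl2, DTT, Tween-20 and 2.5 ug/ml poly(dI-dC); started with 200 nM TAMRA/BHQ-2 forked duplex and 2 mM ATP. Unwinding read as fluorescence (525/598 nm), two reads 2 h apart.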
# BLM inh: blocks DNA unwinding by human BLM helicase; P54132; recombinant BLM DNA unwinding, fluorescence dequenching; Potency, µM (highest dose often 56.1 µM), without a hit: at the top dose activity change, negative = inhibition, hits mostly inhibitors; 350,000 tested, 0.2% active; AID 2528;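 further: plate controls were vehicle for no effect and no enzyme for full effect; nearly all actives have a fitted effect of over 35% in size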
# FEN1 inh: human FEN1 inhibition | AID 588795 | P39748 | 390,000 tested, 0.35% active | Recombinant FEN1 flap cleavage, fluorescence, 15 min | Potency, µM (series often up to 114 µM), inactives show at the highest dose activity change, negative = inhibition, actives largely listed as inhibitors; further: nearly all actives have a fitted effect of over 65% in size
#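 Compounds are tested as a concentration series against 10 nM FEN1; after a 15 min room-temperature preincubation, 50 nM substrate starts cleavage, with plate reads at 0 and 15 min. Normalized responses are fitted by a Hill equation.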
# APEX1 inh: APE1 (human) endonuclease inhibition | P27695 | AID 2517 | recombinant APE1, TAMRA/BHQ-2 abasic DNA cleavage fluorescence | Potency, µM (top dose mostly 65.8 µM), inactives show top-dose activity change, negative = inhibition, most hits filed as inhibitors | 350,000 tested, 0.35% active;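 further: plate controls were vehicle for no effect and reference inhibitor for full effect; nearly all actives have a fitted effect of over 55% in size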
#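 Compound pre-exposure to 0.75 nM APE1, 15 min at ambient temperature. Reaction initiated with 50 nM TAMRA/BHQ-2 THF substrate, read immediately in kinetic mode, 525 nm excitation, 598 nm emission.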
# WRN helicase inh: blocks human WRN helicase; Q14191; Potency, µM (series often up to 114 µM), inactives show top-dose activity change, negative = inhibition, actives largely listed as inhibitors; 360,000 tested, 0.46% active; WRN helicase unwinding, fluorescent forked duplex, kinetic; further: nearly all actives have a fitted effect of over 55% in size
#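 WRN at 20 nM final was preincubated with compound for 15 min at room temperature; reaction started with 100 nM forked duplex oligonucleotide carrying fluorophore and quencher plus 2 mM ATP (final). Unwinding followed kinetically by red fluorescence (ex 525/em 598 nm).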
# RECQ1 inh conf: confirmation of human RECQ1 helicase inhibitors; 610 tested, 28% active; shares compounds with RECQ1 inh-1; Potency, µM (top dose mostly 229 µM), for inactives: at the top dose activity change, negative = inhibition, hits mostly inhibitors; RECQ1 helicase DNA unwinding, fluorescence; further: nearly all actives have a fitted effect of over 45% in size
# ADP FP counter: ADP displacement flagged in RECQ1 inhibitor counter-screen; shares compounds with RECQ1 inh-1; ADP fluorescence polarization displacement counterscreen; Potency, µM (top dose mostly 228 µM), without a hit: at the top dose activity change, negative = inhibition, usual class: inhibitors; 530 tested, 27% active; AID 2711; further: nearly all actives have a fitted effect of over 45% in size
# RECQ1 inh-2: blocks human RECQ1 DNA unwinding; shares compounds with RECQ1 inh-1; recombinant RECQ1 DNA unwinding, red fluorescence; Potency, µM (series often up to 119 µM), for the others: top-dose activity, negative = inhibition, actives largely listed as inhibitors; 1,100 tested, 15% active; further: nearly all actives have a fitted effect of over 50% in size
# Starred values were filed as active, the others as inactive; i = inactive; ? = inconclusive; nt = no result given; ! = a repeat was not active; [ ] = dose if it differs, or a comment. The call rests on the fitted dose curve; in most records, active means well fitted curve in the direction sought with a large enough effect; inconclusive means small, poorly fitted or top-dose-only effect, or another doubt; inactive means no such curve, though single readings can be large; an effect the other way counts as inactive or inconclusive. Unless noted, on the % scale 0 is the no-effect control and ±100 the full control effect; potency means the concentration at half of the fitted maximal effect.
SMILES,RECQ1 inh-1,BLM inh,FEN1 inh,APEX1 inh,WRN helicase inh,RECQ1 inh-2,others
CC(=O)c1cccc(N(C(=O)c2cnccn2)C(C(=O)NCc2ccccc2)c2ccco2)c1 (centres undefined),40µM*,-3%,2%,8%,-1%,-8%,
CCOC(=O)c1ccc(NC(=O)CSc2nc(C)cc(=O)[nH]2)cc1,?,-20%,?,-12%,?,?,
CCN(CC)S(=O)(=O)c1ccc(C(=O)NCc2n[nH]c(=S)n2-c2ccc(Cl)c(Cl)c2)cc1,-2%,-20%,0%,1%,-17%,nt,RECQ1 inh conf=-7%;ADP FP counter=8%
O=C1CCCC2=C1C(c1ccc(O)c(O)c1)c1c(ccc3ncccc13)N2 (centres undefined),11µM*,-10%,?,10µM*,-18%[11.6 µM],?,RECQ1 inh conf=?;ADP FP counter=?
Cc1cc(C)n2nc(C(=O)OCC(=O)c3cc(C)n(C)c3C)nc2n1,?,-15%,-7%,-10%,?,?,
Cc1cc(C(=O)OCC(=O)c2ccc(Cl)c([N+](=O)[O-])c2)c2cccc(C)c2n1,18µM*,-17%,7%,?,-37%,-13%,
CCOC(=O)c1c(NC(=O)CSc2cn(CCNC(=O)c3ccc(OC)c(OC)c3)c3ccccc23)sc2c1CCC2,nt,-6%,6%,nt,nt,nt,
Cc1cccc(NC(=O)c2sc3nc(-c4cc5ccc(O)cc5oc4=O)[nH]c(=O)c3c2C)c1,nt,-1%,-9%,nt,nt,nt,
CCn1cc(C(=O)NCc2ccc(C)cc2)c(=O)c2cc(S(=O)(=O)N3CCCCCC3)ccc21,nt,-6%,-15%,nt,nt,nt,
CCc1ccc(/C=C/C(=O)c2cc(Br)ccc(=O)c2O)cc1,?,-21%,?,?,-27%,?,
CCC(C(=O)Nc1ccc(C(C)C)cc1)n1nc(C)n2c(cc3cc(C)ccc32)c1=O (centres undefined),nt,-8%,-17%,nt,nt,nt,
O=C(Nc1ccccc1)N1CCC(c2nc(-c3ccc(S(=O)(=O)N4CCOCC4)cc3)no2)CC1,i,-3%,-11%,-2%,3%,nt,RECQ1 inh conf=8%;ADP FP counter=-16%
O=S1(=O)CCOCCCN1Cc1cccc(Cl)c1,nt,nt,2%,nt,nt,nt,
CC(C)c1ccc(NS(=O)(=O)c2cc(Br)cc3c2N(C(=O)C2CC2)CC3)cc1,nt,-10%,9%,nt,nt,nt,
COc1ccc2c(C(=O)CN3CCN(c4ccccc4)CC3)c[nH]c2c1,?,-2%,-7%,3%,-13%,-18%,
COc1ccc(/C=C(\NC(=O)c2ccc(OC)cc2)C(=O)NC(CCSC)C(=O)O)cc1 (centres undefined),i,-3%,-3%,-1%,-13%[57.1 µM],nt,RECQ1 inh conf=-1%;ADP FP counter=-12%
COc1ccc2c(Sc3ccccc3)c(C(=O)NCCc3ccc(Cl)cc3)[nH]c2c1,nt,0%,12%,nt,nt,nt,
CCCCn1c(SCC(=O)NCc2ccco2)nc2ccc(N3CCOCC3)cc2c1=O,?,-4%,-16%,7%,-23%,?,
Cc1cnc(NC(=O)c2ccc3c(c2)OCCO3)s1,nt,nt,-14%,0%,1%,nt,
COc1ccc(-c2onc(C)c2C)cc1S(=O)(=O)Nc1cc(Cl)ccc1C,nt,-5%,-3%,nt,nt,nt,
Cc1ccccc1NC(=O)CSc1cn(CC(=O)N2CCCCCC2)c2ccccc12,nt,-5%,-2%,nt,nt,nt,
COc1ccc(NC(=O)C2(N(C(=O)Cn3nnnc3N)c3ccc(OC)cc3)CCCCC2)cc1,nt,-1%,3%,34%,1%,nt,
CCOC(=O)C1=C(N)n2c(s/c(=C\c3ccco3)c2=O)=C(C(=O)OC(C)C)C1c1ccco1 (centres undefined),32µM*,-12%,-10%,?,-2%[57.1 µM],-26%,
CCCn1c(CCC(=O)O)nc2cc(S(=O)(=O)N3CCCC3)ccc21,-5%,-6%,1%,-3%,?,nt,RECQ1 inh conf=112µM*;ADP FP counter=?
O=C(COc1ccc(Cl)cc1)Nc1ccc(C(=O)OCc2cc(=O)n3ccsc3n2)cc1,nt,-9%,-12%,nt,nt,nt,
SMILES,RECQ1 inh-1,BLM inh,FEN1 inh,APEX1 inh,WRN helicase inh,RECQ1 inh-2,others
CCC(=O)N1CCCc2cc(S(=O)(=O)N3CCC(C(=O)NC4CCC(C)CC4)CC3)ccc21 (centres undefined),nt,-6%,-6%,nt,nt,nt,
CCCCC/C=C/C=C1/C(=O)C=C[C@@H]1C/C=C\CCCC(=O)O,35µM*!,70%,nt,?,nt,?,
CCOc1cc(C(=O)Nc2ccc3oc(-c4ccc(F)cc4Cl)nc3c2)cc(OCC)c1OCC,nt,-11%,-19%,nt,nt,nt,
COc1ccc2c(c1)c(C1=C(c3c[nH]c4ccccc34)C(=O)NC1=O)cn2CCCN(C)C,-23%,-13%,nt,-10%,nt,nt,
Cc1nc(C(=O)N(C)C)nn1-c1ccc(Cl)cc1Cl,-6%,3%,-5%,15%,2%,nt,
CC(=O)Oc1ccc(N2C(=O)C3C(C2=O)C(C(=O)c2ccc(Cl)cc2)N2CCCC32)cc1 (centres undefined),-4%,1%,-2%,7%,-21%,nt,
CN(C)/C=C/C(=O)c1ccc(Br)cc1,?,-4%,-13%,21%,-14%,-30%,
COc1ccccc1CCNC(=O)CSc1ccc(-c2ccco2)nn1,?,-11%,-2%,?,-10%,-11%,
O=C1c2ccccc2-c2onc3c(N4CCN(C5CCCCC5)CC4)cc(NCCO)c1c23,nt,-2%,-20%,nt,nt,nt,
CCOc1ccc(/C=C/C(=O)c2cc(Br)ccc(=O)c2O)cc1,22µM*,-17%,45µM*,21%,?,?,
Cc1ccc(OCC(=O)N/N=C/C=C/c2ccco2)cc1,8.9µM*,-23%,-8%,-6%,-12%[11.6 µM],nt,RECQ1 inh conf=?;ADP FP counter=?
Cc1ccc(NC(=O)C2CCCN(c3nnc(-n4c(C)ccc4C)s3)C2)c(C)c1 (centres undefined),nt,-2%,-2%,nt,nt,nt,
CC[n+]1c(/C=C(\C)OC)sc2ccccc21,i,-1%,6%,1%,0%,nt,
O=C(COC(=O)CCC(=O)c1ccc(F)cc1)NCc1ccc(Cl)cc1,nt,nt,-12%,10%,-5%,nt,
Cc1c(CNCc2ccc(OC(C)C)cc2)c(C(=O)O)c(C)n1Cc1ccc(Cl)cc1,nt,0%,-6%,nt,nt,nt,
CN(C)c1ccc(C2C3=C(CCCC3=O)OC3=C2C(=O)CCC3)cc1,?,-14%,-6%,7%,-17%,1%,
CCCc1cc(=O)[nH]c(Nc2cc(Cl)cc(Cl)c2)n1,nt,-2%,7%,nt,nt,nt,
